Records with an inconclusive call do not appear. The source made the active and inactive calls. Calls come from the whole dose curve; as a rule, active = well fitted inhibition curve with a large enough effect; inconclusive = small, poorly fitted or top-dose-only effect; inactive = no such curve, though single readings can be large or run the other way.
What follows are compounds tested against Tumor susceptibility gene 101 protein (Homo sapiens) (UniProt Q99816) (assay: qHTS Assay for Iinhibitors of HIV-1 Budding by Blocking the Interaction of PTAP/TSG101: Hit Validation in TR assay). Conditions: Tsg101 binding domain + Texas Red-labeled PTAP peptide, fluorescence polarization, 20 min; series mostly up to 57.5 µM.
Tumor susceptibility gene 101 protein (Homo sapiens), sequence (Q99816 whole entry, looked up, the tested form may be a part): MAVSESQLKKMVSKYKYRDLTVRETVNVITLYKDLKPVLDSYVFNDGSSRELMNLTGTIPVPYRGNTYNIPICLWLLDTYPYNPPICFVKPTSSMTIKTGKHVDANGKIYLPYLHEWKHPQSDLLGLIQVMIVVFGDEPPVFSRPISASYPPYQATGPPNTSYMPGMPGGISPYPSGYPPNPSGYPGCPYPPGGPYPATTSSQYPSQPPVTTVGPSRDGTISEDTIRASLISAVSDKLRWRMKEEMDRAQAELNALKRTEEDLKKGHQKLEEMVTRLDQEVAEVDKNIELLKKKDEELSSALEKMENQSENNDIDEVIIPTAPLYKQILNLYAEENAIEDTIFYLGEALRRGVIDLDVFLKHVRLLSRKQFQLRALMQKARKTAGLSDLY
Procedure, shortened: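 Texas Red-PTAP peptide (50 nM) binding to Tsg101 binding domain (10 uM), both final, in pH 7.5 HEPES buffer, read as polarization after 20 min at room temperature; compounds pinned before peptide addition.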
Potency is the fitted concentration of half-maximal effect.

Potency, active:
Nc1ccc(-c2c3ccc(=O)cc-3oc3cc(O)ccc23)cc1C(=O)O 36.6 µM

Potency, inactive:
N#CC(C(=O)NC1CC1)c1nc2ccccc2nc1N1CCCC1 (centres undefined)
O=c1nc2c(O)cccn2c2c1c(=O)[nH]c1ccccc12
CCCn1c(=N)c(S(=O)(=O)c2ccccc2)cc2c(=O)n3cccc(C)c3nc21
COc1cccc2c1C(=O)c1c(O)c3c(c(O)c1C2=O)CC(O)(C(C)=O)CC3OC1CC(N(C)C)C(O)C(C)O1 (centres undefined)
Cc1ccc[n+](-c2nc([O-])sc2/C=N/Nc2ccc([N+](=O)[O-])cc2)c1
CCOC(=O)C1CCCN(c2nc3ccccc3nc2C(C#N)C(=O)NCc2ccccc2)C1 (centres undefined)
CCCn1c(O)c(N=Nc2ccc3ccccc3n2)c2ccccc21
N=c1oc2ccc3ccccc3c2cc1-c1nc(-c2ccccc2)cs1
O=C(NCCc1ccc(F)cc1)c1cccc2c1C(=O)c1ccc(N3CCC(Cc4ccccc4)CC3)cc1S2(=O)=O
CCCCCOc1ccc(/C=c2\sc3nc(=O)c(-c4ccccc4)nn3c2=O)cc1OC
Cc1cc(Nc2cccc(Cl)c2C)n2ncnc2n1
Cc1nn(-c2ccccc2)c(N2CCCC2)c1/C=C1\N=C(c2ccc(F)cc2)OC1=O
CC(=O)OCCn1c2nc(=O)[nH]c(=O)c-2nc2cc(C)c(C)cc21
O=c1c(-c2cc3ccccc3o2)[n+]([O-])c2ccccc2n1OCc1ccccn1
COc1ccc(N=Nc2nc3cc(Br)c(Br)cc3n2C)c(OC)c1
N=c1c(S(=O)(=O)c2ccc(Br)cc2)cc2c(=O)n3ccccc3nc2n1Cc1ccccc1
C/C(=N\NC(=O)CC#N)c1cc2ccc(O)cc2oc1=O
O=C1CCN2C=Nc3cccc4ccc1c2c34
Cc1ccc2c(c1)c1nc3ccccc3nc1n2C
CCCCC(=O)NC1=NC(=O)C(C)(C)S1
O=[N+]([O-])c1ccc(-c2ccc(/C=N/Nc3nc(N4CCCC4)nc(N4CCCC4)n3)o2)cc1
CC(=O)Nc1ccc(N=Cc2c(O)c(C(=O)Nc3ccccc3)cc3ccccc23)cc1
O=[N+]([O-])c1cc(Cl)c2cccnc2c1O
NC(=O)c1ccccc1NCC(=O)c1ccc(F)cc1
Cc1n[nH]c(C)c1N1C(=O)c2cccc3c(N4CCCCCC4)ccc(c23)C1=O
O=C1Nc2ccc(F)cc2C12Nc1ccccc1-c1nnc(SCc3ccccc3)nc1O2 (centres undefined)
O=C(NC1CCCC1)c1cccc2c1C(=O)c1ccc(N3CCCCC3)cc1S2(=O)=O
CN1C(=O)NC(c2ccccc2[N+](=O)[O-])C2=C1CCCC2=O (centres undefined)
CCCN1C(=O)/C(=C\C=C2\N(CC)c3ccccc3C2(C)C)SC1=S
CN(C)CCNc1ccc2ncn3c4ccc(O)cc4c(=O)c1c23
Cc1ccc(OC(=O)c2ccc3nc(C)sc3c2)cc1
CN(C)c1ccc(/C=C(\C#N)C(=O)Nc2nc3c(s2)CCN(Cc2ccccc2)C3)cc1
COc1ccc(C(=O)c2sc3nc(C)cc(-c4cccs4)c3c2N)cc1
O=c1[nH]c(=O)n(-c2cc(Br)c(O)c(Br)c2)cc1Br
Cn1c(O)c(N=Nc2ccc(F)cc2)c2ccccc21
COc1ccc(OC)c(/C=C2\N=C(c3ccccc3)OC2=O)c1
O=C(O)c1cc(O)c2c(c1)C(=O)c1cccc(O)c1C2=O
O=c1oc2ccccc2cc1-c1nc(-c2cccs2)cs1

Source: PubChem BioAssay AID651599 (National Center for Advancing Translational Sciences (NCATS), 2012)
